From PubChem BioAssay AID1159580 (chemical genetic matrix, 2015)
Hit rate of the full screen: of about 5,500 compounds, about 2,000 (36%) were called active. Roughly 18% stayed inconclusive and do not appear here. Rule as the data show it: active = normalized growth mostly below about 0.91 (no sharp cut-off); inconclusive = no clear call, values can overlap the other calls; inactive = mostly above about 0.92. Some of the results follow.

Assay: chemical genetic growth profiling, strain panel (AID 1159580);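 also: tested at 20 µM; growth read once vehicle control cultures reached saturation at 30 °C; 1 = growth at the plate median or of vehicle wells; lower values mean less growth of the strain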
Conditions: growth OD

Measured: normalized growth

C=C1[C@H]2CC[C@@]3(C)[C@H](c4ccoc4)OC(=O)C[C@]13O[C@H]1C[C@H](O)C(C)(C)[C@H](CC(=O)OC)[C@]12C
inactive: S. cerevisiae deletion strains, locus YJR066W, strain TOR1, stronger effect = lower value 0.936 | S. cerevisiae deletion strains, locus YJR075W, strain HOC1, stronger effect = lower value 0.994 | S. cerevisiae deletion strains, locus YKL009W, strain mrt4, stronger effect = lower value 0.997 | S. cerevisiae deletion strains, locus YKL068W, stronger effect = lower value 1.02 | S. cerevisiae deletion strains, locus YKL085W, strain MDH1 (second series), stronger effect = lower value 1 | S. cerevisiae deletion strains, locus YKL085W, strain MDH1, stronger effect = lower value 1 | S. cerevisiae deletion strains, locus YKL160W, strain elf1, stronger effect = lower value 0.998 | S. cerevisiae deletion strains, locus YKR001C, strain vps1, stronger effect = lower value 1.01 | S. cerevisiae deletion strains, locus YKR026C, strain gcn3, stronger effect = lower value 1.02 | S. cerevisiae deletion strains, locus YKR091W, strain srl3, stronger effect = lower value 1.02 | S. cerevisiae deletion strains, locus YLL001W, strain dnm1, stronger effect = lower value 1.01 | S. cerevisiae deletion strains, locus YLL026W, stronger effect = lower value 1.01 | S. cerevisiae deletion strains, locus YLL041C, strain sdh2, stronger effect = lower value 1.01 | S. cerevisiae deletion strains, locus YLR027C, strain aat2, stronger effect = lower value 1.01 | S. cerevisiae deletion strains, locus YLR039C, strain RIC1, stronger effect = lower value 0.969 | S. cerevisiae deletion strains, locus YLR058C, strain SHM2, stronger effect = lower value 1.01 | S. cerevisiae deletion strains, locus YLR102C, strain apc9, stronger effect = lower value 1.01 | S. cerevisiae deletion strains, locus YLR113W, strain HOG1, stronger effect = lower value 1.04 | S. cerevisiae deletion strains, locus YLR221C, strain rsa3, stronger effect = lower value 1.03 | S. cerevisiae deletion strains, locus YLR258W, strain gsy2, stronger effect = lower value 1 | S. cerevisiae deletion strains, locus YLR262C, strain YPT6 (second series), stronger effect = lower value 0.994 | S. cerevisiae deletion strains, locus YLR262C, strain YPT6, stronger effect = lower value 0.938 | S. cerevisiae deletion strains, locus YLR268W, strain sec22, stronger effect = lower value 1.01 | S. cerevisiae deletion strains, locus YLR320W, strain mms22, stronger effect = lower value 1.03 | S. cerevisiae deletion strains, locus YLR342W, strain FKS1, stronger effect = lower value 1.02 | S. cerevisiae deletion strains, locus YLR357W, strain rsc2, stronger effect = lower value 1.03 | S. cerevisiae deletion strains, locus YLR370C, strain arc18, stronger effect = lower value 1 | S. cerevisiae deletion strains, locus YLR371W, strain rom2, stronger effect = lower value 1.02 | S. cerevisiae deletion strains, locus YLR384C, strain iki3, stronger effect = lower value 1.01 | S. cerevisiae deletion strains, locus YLR418C, strain cdc73, stronger effect = lower value 0.997 | S. cerevisiae deletion strains, locus YML016C, strain PPZ1, stronger effect = lower value 1 | S. cerevisiae deletion strains, locus YML032C, strain rad52, stronger effect = lower value 1.01 | S. cerevisiae deletion strains, locus YML120C, strain ndi1, stronger effect = lower value 0.998 | S. cerevisiae deletion strains, locus YML124C, strain tub3, stronger effect = lower value 1.02 | S. cerevisiae deletion strains, locus YMR058W, strain fet3, stronger effect = lower value 1.05 | S. cerevisiae deletion strains, locus YMR078C, strain ctf18, stronger effect = lower value 1.02 | S. cerevisiae deletion strains, locus YMR125W, strain sto1, stronger effect = lower value 1 | S. cerevisiae deletion strains, locus YMR129W, stronger effect = lower value 1.01 | S. cerevisiae deletion strains, locus YMR205C, strain PFK2, stronger effect = lower value 1.01 | S. cerevisiae deletion strains, locus YMR223W, strain ubp8, stronger effect = lower value 1.01 | S. cerevisiae deletion strains, locus YMR231W, strain pep5, stronger effect = lower value 1.01 | S. cerevisiae deletion strains, locus YMR263W, strain SAP30, stronger effect = lower value 1.01 | S. cerevisiae deletion strains, locus YMR307W, strain GAS1, stronger effect = lower value 1.03 | S. cerevisiae deletion strains, locus YNL067W, strain RPL9B, stronger effect = lower value 1 | S. cerevisiae deletion strains, locus YNL071W, strain lat1, stronger effect = lower value 1.01 | S. cerevisiae deletion strains, locus YNL153C, strain GIM3, stronger effect = lower value 1.01 | S. cerevisiae deletion strains, locus YNL183C, strain NPR1, stronger effect = lower value 0.943 | S. cerevisiae deletion strains, locus YNL209W, strain ssb2, stronger effect = lower value 1.04 | S. cerevisiae deletion strains, locus YNL233W, strain BNI4, stronger effect = lower value 0.988 | S. cerevisiae deletion strains, locus YNL248C, strain rpa49, stronger effect = lower value 1.05 | S. cerevisiae deletion strains, locus YNL250W, strain rad50, stronger effect = lower value 1.01 | S. cerevisiae deletion strains, locus YNL271C, strain bni1, stronger effect = lower value 0.995 | S. cerevisiae deletion strains, locus YNL298W, strain CLA4, stronger effect = lower value 1.02 | S. cerevisiae deletion strains, locus YNL307C, strain MCK1, stronger effect = lower value 1.02 | S. cerevisiae deletion strains, locus YNL322C, strain KRE1 (second series), stronger effect = lower value 1.02 | S. cerevisiae deletion strains, locus YNL322C, strain KRE1, stronger effect = lower value 1 | S. cerevisiae deletion strains, locus YNR049C, strain mso1, stronger effect = lower value 1.02 | S. cerevisiae deletion strains, locus YNR052C, strain pop2, stronger effect = lower value 1.02 | S. cerevisiae deletion strains, locus YOL006C, strain TOP1, stronger effect = lower value 1 | S. cerevisiae deletion strains, locus YOL012C, strain htz1 0.768 | S. cerevisiae deletion strains, locus YOL147C, strain pex11, stronger effect = lower value 1.02 | S. cerevisiae deletion strains, locus YOR001W, strain rrp6, stronger effect = lower value 1.03 | S. cerevisiae deletion strains, locus YOR061W, strain CKA2, stronger effect = lower value 1 | S. cerevisiae deletion strains, locus YOR069W, strain VPS5, stronger effect = lower value 1 | S. cerevisiae deletion strains, locus YOR070C, strain gyp1, stronger effect = lower value 1.03 | S. cerevisiae deletion strains, locus YOR080W, strain dia2, stronger effect = lower value 1.02 | S. cerevisiae deletion strains, locus YOR083W, strain WHI5, stronger effect = lower value 0.999 | S. cerevisiae deletion strains, locus YOR106W, strain vam3, stronger effect = lower value 0.998 | S. cerevisiae deletion strains, locus YOR136W, strain idh2, stronger effect = lower value 1.02 | S. cerevisiae deletion strains, locus YOR144C, strain elg1, stronger effect = lower value 1.02 | S. cerevisiae deletion strains, locus YOR184W, strain ser1, stronger effect = lower value 1.02 | S. cerevisiae deletion strains, locus YOR231W, strain MKK1, stronger effect = lower value 0.985 | S. cerevisiae deletion strains, locus YOR265W, strain rbl2, stronger effect = lower value 1 | S. cerevisiae deletion strains, locus YOR270C, strain vph1, stronger effect = lower value 1.01 | S. cerevisiae deletion strains, locus YOR290C, strain snf2, stronger effect = lower value 0.974 | S. cerevisiae deletion strains, locus YOR316C, strain cot1, stronger effect = lower value 1.02 | S. cerevisiae deletion strains, locus YPL051W, strain arl3, stronger effect = lower value 1.02 | S. cerevisiae deletion strains, locus YPL078C, strain atp4, stronger effect = lower value 0.985 | S. cerevisiae deletion strains, locus YPL106C, strain sse1, stronger effect = lower value 1 | S. cerevisiae deletion strains, locus YPL240C, strain hsp82, stronger effect = lower value 1.01 | S. cerevisiae deletion strains, locus YPL256C, strain CLN2, stronger effect = lower value 0.981 | S. cerevisiae deletion strains, locus YPR119W, strain clb2, stronger effect = lower value 1.01 | S. cerevisiae deletion strains, locus YPR141C, strain kar3, stronger effect = lower value 1.02 | S. cerevisiae deletion strains, locus YPR163C, strain tif3, stronger effect = lower value 1.01 | S. cerevisiae deletion strains, locus YPR167C, strain met16, stronger effect = lower value 1.02 | S. cerevisiae deletion strains, strain wtn01, stronger effect = lower value 1.01 | S. cerevisiae strains, strain wild type, stronger effect = lower value 1.01
